# Screening results from PubChem BioAssay.
# CHO-K1 Ca PAM – nonselective calcium activators in parental CHO-K1 cells, primary screen, counter-screen for M1 PAM project, cell-based, Fluo-8 calcium fluorescence, full deck, 1536-well; activation, % at 3 µM; ATP EC20; 0% at ATP EC20, 100% at ATP max; 0.02% of 360,000 active;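 active = activation above the run cutoff, the mean activation of all test compounds plus 3 SD, cut at about 40% in these data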;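 note: peak over basal fluorescence ratio in a 140 s read after ATP addition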
# M1 ag – human M1 muscarinic receptor agonists, primary screen, Fluo-8 calcium fluorescence, CHO-K1 cells, HTS; Muscarinic acetylcholine receptor M1 (Homo sapiens), P11229; 0.33% of 360,000 active; activation, % at 3 µM; CHO-K1 hM1, agonist mode; 0% DMSO, 100% acetylcholine EC100;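 active = activation above the run's mean compound activation plus 3 SD, cut at about 16% in these data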;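 note: peak over basal fluorescence ratio within a 140 s kinetic read after compound addition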
# Target sequence (P11229 whole entry, looked up): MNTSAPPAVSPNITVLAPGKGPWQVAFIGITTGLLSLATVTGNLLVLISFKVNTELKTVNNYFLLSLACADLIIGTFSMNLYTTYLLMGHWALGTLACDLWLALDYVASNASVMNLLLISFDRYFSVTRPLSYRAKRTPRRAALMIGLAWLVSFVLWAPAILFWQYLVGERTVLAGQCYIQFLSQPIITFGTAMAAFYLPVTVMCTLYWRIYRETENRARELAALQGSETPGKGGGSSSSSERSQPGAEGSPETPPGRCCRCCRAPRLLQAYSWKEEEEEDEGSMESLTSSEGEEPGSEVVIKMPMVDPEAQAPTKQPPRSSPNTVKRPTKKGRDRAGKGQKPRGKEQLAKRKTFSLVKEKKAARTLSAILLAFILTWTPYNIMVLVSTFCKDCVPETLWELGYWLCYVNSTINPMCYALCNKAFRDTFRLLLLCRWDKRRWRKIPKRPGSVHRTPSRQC
# CHO-K1 Ca ag – counter-screen for M1 agonists: effect in parental CHO-K1 cells. activation, % at 3 µM. 0.48% of 360,000 active. Fluo-8 calcium fluorescence; scaled to maximal ATP response, vehicle zero; in the data active = activation above about 15%;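 note: untransfected CHO-K1 host cells lacking M1 receptor as counterscreen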
# M1 PAM – human M1 muscarinic receptor positive allosteric modulators, primary screen, CHO-K1 cells, Fluo-8 calcium fluorescence, 1536-well | CHO-K1 hM1, ACh EC20; 0% = ACh EC20, 100% = maximal ACh | 0.088% of 360,000 active | activation, % at 3 µM | AID 588819, 2011; in the data active = activation above about 19%, passing the limit was not always enough
# CHRM1 antagonist – human M1 muscarinic receptor antagonists, primary screen, CHO-K1 cells, Fluo-8 calcium fluorescence, 1536-well. Muscarinic acetylcholine receptor M1 (Homo sapiens), P11229. CHO-K1 hM1, ACh EC80 antagonist. inhibition, % at 3 µM. 1.3% of 360,000 active;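 active = percent inhibition above its own plate's cutoff, namely the mean of that plate's compound wells plus 3 SD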;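 note: peak over basal fluorescence ratio during 140 s after agonist addition; 0% = ACh EC80 plus DMSO and 100% = DMSO alone without agonist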
# CHO-K1 Ca antag – counter-screen for M1 antagonists: effect in parental CHO-K1 cells; ATP-induced calcium, Fluo-8 fluorescence; inhibition, % at 3 µM; 0.6% of 360,000 active;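 active = inhibition above a per-plate cutoff, the plate's mean sample inhibition plus 3 SD, cut at about 24% in these data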;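 note: 0% = DMSO plus EC80 ATP and 100% = DMSO alone without ATP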
# The depositor's hits bear a star. Most compounds without a hit are left out; they make up all but 2.3% or so of the library.
SMILES,CHO-K1 Ca PAM,M1 ag,CHO-K1 Ca ag,M1 PAM,CHRM1 antagonist,CHO-K1 Ca antag
CC(=O)N1CC(C)Sc2ccc(S(=O)(=O)NC(C)c3ccccc3)cc21 (centres undefined),-1.8,3.0,8.5,0.2,4.4,4.1
Cc1ccc(OCC(=O)OCC(=O)N2c3ccccc3CC2C)cc1C (centres undefined),-22.3,2.5,0.4,3.5,8.9,8.8
Cc1ccc(Cc2c(C)nc3nc(SCC(=O)NCCCN4CCCC4)nn3c2C)cc1,10.2,-11.7,0.9,-24.9,28.8*,-14.4
Cn1c(CCN2CCN(c3ccccc3)CC2)nc2cc(NC(=O)c3ccco3)ccc21,8.4,-5.1,7.4,-18.8,45.7*,-6.2
CCOC(=O)C1(CCOc2ccccc2)CCN(Cc2ccncc2)CC1,1.2,-12.6,1.9,-8.2,7.7,17.9
CS(=O)(=O)NCCNc1ccc(Cl)cc1[N+](=O)[O-],11.1,-5.4,5.8,-20.4,23.4*,-1.3
O=C(O)c1ccc(S(=O)(=O)N(Cc2ccccc2)C2CCCCC2)cc1,-22.1,-6.8,0.6,9.9,-4.9,-12.7
O=C(c1ccoc1)N1CCCC(Nc2ccc(F)c(F)c2)C1 (centres undefined),-16.8,-2.2,0.0,-1.8,10.2,4.7
Cc1c(Cl)cccc1NC(=O)[C@@H](NC(=O)c1ccccc1Cl)C(C)C,-14.3,-7.7,-0.4,1.8,1.2,24.1*
COc1ccc(/C(C)=N/NC(=O)c2ccc(CSc3nncn3C)cc2)cc1,15.1,-2.7,15.4*,-4.9,13.4,8.9
Cn1c(=O)n(CCCO)c(=O)c2c1nc1n2CCCN1Cc1ccccc1,9.7,-1.4,0.3,7.8,-2.0,-1.8
COc1ccccc1CN(C)C(=O)c1cc(S(=O)(=O)N2CCCCCC2)ccc1OC,17.5,-1.7,6.1,3.8,-17.8,-16.4
COc1ccc(CNC(=O)/C=C/[C@H]2O[C@@H](n3ccc(=O)[nH]c3=O)[C@H](O)[C@@H]2O)cc1,11.6,-0.8,0.6,3.6,-15.4,-5.2
CC(C)CNc1ncnc2c1ncn2[C@H]1CN(Cc2ccc(C(=O)O)cc2)C[C@@H](CO)O1,21.3,-3.5,0.7,12.9,-17.4,-15.8
CN(C)c1ccc(C2CC(=O)NC3=C2C(=O)CC(C)(C)C3)cc1 (centres undefined),-1.2,-11.3,0.0,-6.9,8.4,6.8
Cc1cc(C)cc(NCc2cc3c(cc2[N+](=O)[O-])OCO3)c1,-7.6,-8.3,-0.2,1.0,-9.0,-1.9
Cc1ccc(S(=O)(=O)NCCC(=O)N2CCN(c3cccc(Cl)c3)CC2)cc1C,4.2,-0.7,6.1,6.0,-10.7,-6.7
CCCN1C2CCCC1CC(NC(=O)c1ccccc1F)C2 (centres undefined),-8.0,-5.1,0.0,-7.0,9.6,16.8
Cc1cc(C)c(CN2CCN(C(=O)Cn3cnc4c(NCc5ccccc5)ncnc43)CC2)c(C)c1,-10.0,-0.9,1.1,0.9,0.9,25.2*
COc1ccc(-c2cn(-c3ccccc3)c3[n+]2CCS3)cc1,10.0,-10.3,0.3,-24.8,39.8*,-0.5
COc1ccc2c(c1OC)C(=O)N1c3ccccc3C(=O)N(c3ccc(F)cc3)C21 (centres undefined),21.2,1.9,5.0,-5.2,25.1*,-0.1
Oc1ccc(-c2n[nH]c(C(F)(F)F)c2-c2ccccc2)c(O)c1,-3.9,-3.0,7.6,-24.0,41.5*,27.9*
CCN(CC)CCOc1ccccc1C(C)=O,-10.9,-14.2,-0.2,-33.6,39.6*,14.2
COc1cc(C)c(CN2CCN(CC(=O)Nc3ccccc3C(=O)NC3CC3)CC2)cc1OC,-12.9,-3.9,1.1,3.5,2.4,-0.5
CC1=CC2=NC(=O)/C(=C/c3coc4ccc(Cl)cc4c3=O)C(=N)N2O1,-11.4,29.4*,56.1*,-10.2,30.7,27.3*
SMILES,CHO-K1 Ca PAM,M1 ag,CHO-K1 Ca ag,M1 PAM,CHRM1 antagonist,CHO-K1 Ca antag
O=[N+]([O-])c1ccc(C2=NN(c3ccccc3)C(c3ccco3)C2)cc1 (centres undefined),-16.5,77.7*,71.2*,-21.8,71.0*,58.9*
C/C(=C/c1ccccc1)C(=O)N1CCN(c2ccc(F)cc2)CC1,16.3,4.4,15.7*,8.4,-10.8,3.8
Cc1cc(C)c(C(=O)NC2CCCc3c2cnn3-c2ccc(C)c(C)c2)c(=O)[nH]1 (centres undefined),12.1,-1.7,0.4,9.6,-14.0,3.4
COc1cccc2c(=O)n(CC(=O)Nc3ccc(F)cc3F)ccc12,-6.4,-1.3,-0.2,-3.0,28.4*,11.4
COc1ccc(-n2c(SCc3ccc([N+](=O)[O-])cc3)nnc2-c2ccccc2)cc1,24.5,-9.8,16.3*,4.6,0.0,-0.9
NC1=NC2(CCCCC2)n2c(nc3ccccc32)N1,9.1,-4.3,-0.1,-7.1,-12.5,-9.5
CC(C)OC(=O)NCCOC(=O)Nc1ccc(Cl)c(Cl)c1,7.9,1.1,6.0,-3.9,22.1,17.2
COc1cccc(/C=N/n2c(-c3n[nH]c4c3CCC4)n[nH]c2=S)c1OC,-0.9,-7.4,0.3,-26.1,75.7*,-10.0
CN(c1ccc(F)cc1)S(=O)(=O)c1ccc(Cl)c(C(=O)Nc2ccc3c(c2)CCC3)c1,-5.0,-3.5,0.9,-6.9,12.2,-1.5
CC(=O)NC(c1ccccc1)c1nc(-c2cccc(C(F)(F)F)c2)cs1 (centres undefined),-15.6,-4.2,1.2,3.0,-12.4,29.3*
Cc1ccc(C2(c3ccccc3)NC(=O)N(CC(=O)NCc3ccco3)C2=O)cc1C (centres undefined),8.2,-8.2,-0.6,3.6,-3.0,-8.3
Cc1ccc(-c2cc(C(=O)NCc3cccs3)no2)cc1,7.3,-6.5,0.1,0.6,2.1,-2.6
CN(C)c1ccc(/C=C/c2nc3ccccc3c(=O)n2CCO)cc1,-22.9,30.3*,13.9,-30.1,34.3,3.7
Cc1ccc(S(=O)(=O)N2CCN(C(=O)CN3C(=O)c4ccc([N+](=O)[O-])cc4C3=O)CC2)cc1C,10.4,-2.4,0.2,8.8,-8.3,-12.5
COc1ccc(NC(=O)C2CCN(S(=O)(=O)c3cccc4nonc34)CC2)cc1OC,-3.9,0.6,5.6,0.3,9.9,0.7
CN1/C(=C\C(=O)c2ccco2)C(C)(C)c2ccccc21,0.7,0.1,13.6,-9.8,31.0*,38.8*
Nc1ccc(-n2nncc2-c2ccc(Cl)cc2)cc1,4.5,-3.5,17.2*,6.6,-8.2,2.8
